# BAZ2B block: blocks human BAZ2B. 360,000 tested, 4.4% active. Potency, µM (top dose mostly 114 µM), for the others: at the top dose activity change, negative = inhibition, most hits filed as inhibitors. AlphaScreen BAZ2B-H3K14Ac peptide displacement; note: % is set by controls: 0 for no effect and ±100 for the full control effect; nearly all actives have a fitted effect of over 60% in size
#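 In this displacement format the biotinylated H3(5-23) peptide acetylated at Lys14 serves as ligand at 50 nM, with BAZ2B at 50 nM in PBS pH 7.4 containing 0.01% Tween-20. Donor and acceptor beads are 10 ug/mL final.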
# JMJD2A Tudor: blocks the human JMJD2A Tudor domain | AlphaScreen JMJD2A-Tudor / H3K4me3 peptide binding | O75164 | Potency, µM (titrated, usually from 114 µM), without a hit: at the highest dose activity change, negative = inhibition, hits mostly inhibitors | 390,000 tested, 4.4% active | AID 504339; note: % is set by controls: 0 for no effect and ±100 for the full control effect; nearly all actives have a fitted effect of over 50% in size
# HP1b chromo inh: blocks HP1-beta chromodomain binding to methylated histone tails | AlphaScreen HP1-beta / biotin-H3K9me3 peptide binding | P83916 | 390,000 tested, 0.56% active | Potency, µM (highest dose often 114 µM), for the others: top-dose activity change, negative = inhibition, actives largely listed as inhibitors; note: nearly all actives have a fitted effect of over 70% in size
# Target sequence (P83916 whole entry, looked up): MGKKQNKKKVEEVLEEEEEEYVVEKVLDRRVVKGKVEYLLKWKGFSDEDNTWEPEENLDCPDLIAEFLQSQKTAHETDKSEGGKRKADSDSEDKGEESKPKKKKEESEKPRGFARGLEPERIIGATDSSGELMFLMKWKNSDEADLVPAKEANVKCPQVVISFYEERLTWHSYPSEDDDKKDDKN
#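 HP1-beta protein (50 nM final) preincubated 30 min at room temperature with biotinylated H3(1-18)K9me3 peptide (50 nM) in PBS pH 7.4, 0.01% Tween-20, then compound added for 30 min. AlphaScreen streptavidin donor/nickel chelate acceptor beads (10 ug/mL final), 30 min dark, luminescence read.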
# G9a block: G9a (human) methyltransferase inhibition; G9a H3K9 monomethylation, AlphaScreen, 2 h; Potency, µM (doses to about 102 µM), inactives show top-dose activity, negative = inhibition, usual class: inhibitors; AID 504332; 350,000 tested, 8.8% active; note: % is set by controls: 0 for no effect and ±100 for the full control effect; nearly all actives have a fitted effect of over 75% in size
# Target sequence (Q96KQ7 913-1193 limits assumed): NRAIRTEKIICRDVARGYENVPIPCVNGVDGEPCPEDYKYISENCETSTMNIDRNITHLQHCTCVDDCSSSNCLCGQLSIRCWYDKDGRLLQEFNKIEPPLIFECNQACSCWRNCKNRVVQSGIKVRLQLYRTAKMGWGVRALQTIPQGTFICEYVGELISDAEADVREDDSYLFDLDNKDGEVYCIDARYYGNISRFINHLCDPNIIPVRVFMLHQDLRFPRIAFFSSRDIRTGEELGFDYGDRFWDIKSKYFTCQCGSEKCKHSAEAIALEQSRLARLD
#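 Step 1: enzyme (final 20 nM) with compound, 15 min RT. Step 2: substrate peptide 500 nM and SAM 20 uM, 2 h RT. Step 3: anti-H3K9me1 antibody and AlphaScreen beads, 10 min, then plate read.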
# PLK1 PBD inh: PLK1 (human) polo-box domain binding inhibition; AID 720504; 360,000 tested, 2.8% active; P53350; Potency, µM, for the others: max response, negative = inhibition, actives largely listed as inhibitors; Plk1 PBD binding of FITC phosphopeptide, fluorescence polarization; note: series mostly up to about 57 µM; % is set by controls: 0 for no effect and ±100 for the full control effect; nearly all actives have a fitted effect of over 65% in size
# ALOX12 inh: inhibitors of human 12S-lipoxygenase ALOX12 | 580,000 tested, 1.1% active | P18054 | AID 1671190 | Potency, µM (titrated, usually from 108 µM), for inactives: at the highest dose activity change, negative = inhibition, hits mostly inhibitors | purified 12hLO, xylenol orange hydroperoxide absorbance; note: % is set by controls: 0 for no effect and ±100 for the full control effect
#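 Purified human 12hLO at 150 nM in 25 mM Hepes, 0.01% Triton X-100, pH 7.0, preincubated 15 min at room temperature with compound. Reaction started with 40 uM arachidonic acid, 30 min at room temperature. Hydroperoxide measured by Fe-xylenol orange, 573/405 nm absorbance ratio.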
# * hit, by the source's call; ? = inconclusive; · = no result shown; ! = not confirmed by another sample; [ ] = another dose, or the depositor's remark. In the library only some 9% were active in any assay of this set; here they are far more common. Calls come from the whole dose curve; as a rule, active = well fitted curve in the direction sought with a large enough effect; inconclusive = small, poorly fitted or top-dose-only effect, or another doubt; inactive = no such curve, though single readings can be large; an effect the other way counts as inactive or inconclusive. Potency is the fitted concentration of half-maximal effect.
SMILES,BAZ2B block,JMJD2A Tudor,HP1b chromo inh,G9a block,PLK1 PBD inh,ALOX12 inh
CN1CCN(c2ccc(S(=O)(=O)N3CCCCC3)cc2NC(=O)Cc2c(F)cccc2Cl)CC1,-6.7%,-24.0%,-6.4%,44.7µM*,5.7%,?
CC(=O)OCC(OC(C)=O)C(OC(C)=O)C(OC(C)=O)C(=O)Nc1ccccc1C (configuration not stated),2.9%,-11.7%,12.2%,-22.1%,-8.6%,-0.3%
Cc1cc(C)c(SSc2nnnn2-c2ccccc2)c(C)c1,·,·,·,·,2.99µM*,?
O=C(/C=C/c1ccc(Br)cc1)c1ccc(NC(=O)c2ccco2)cc1,?,-21.9%,10.7%,-5.4%[59 µM],-5.8%,-22.0%
COCCCN1C(=O)C(=O)/C(=C(/O)c2ccc(OC)cc2)C1c1ccc(O)c(OC)c1 (configuration not stated),-4.6%,-25.7%,18.3%,-6.3%[59 µM],-6.2%,6.31µM*
C=CCOc1c(Br)cc(CNn2c(C)n[nH]c2=S)cc1OCC,-32.5%,?,23.2%,15.8µM*,-11.9%,?
CCOC(=O)[C@]12Cc3c(cc(OC)c(OC)c3OC)[C@H]1N(Cc1ccccc1)C(=O)c1cc(OC)ccc12,·,·,·,·,7.52µM*,-25.7%
COc1ccc(C(=O)C2CCCN(C(=O)Cn3cncn3)C2)cc1OC (configuration not stated),-20.8%,5.2%,48.6%,8.1%[59 µM],2.8%,-0.6%
Cc1ccc(SCC(=O)OCC(=O)N(CCC#N)c2ccccc2)cc1C,13.1%,?,53.2%,56.2µM*,-0.9%,-6.3%
Fc1ccc(-c2cnc(/C(Cl)=C\c3ccc(OC(F)F)cc3)o2)cc1,·,·,·,·,·,3.6%
O=C1c2oc3ccccc3c(=O)c2C(c2cccs2)N1CCCN1CCOCC1 (configuration not stated),?,-21.9%,30.9%,39.8µM*,-28.7%,12.2%
COC(=O)c1ccc(-c2nc(O)c3cnccn23)cc1,-10.2%,-7.9%,25.5%,?,-6.5%,?
COc1ccc(OCC(O)CN2CCCCCC2)cc1 (configuration not stated),50.1µM*,3.98µM*,?,8.91µM*,-3.4%,?
Cc1ccc(C)c(OCCC(=O)OCC(=O)NC2CCCC2)c1,-3.6%,-4.8%,26.6%,10.2%[0.501 µM],-5.7%,21.4%
CC[n+]1c(/C=C/C=C2/N(C)c3ccccc3C2(C)C)sc2ccccc21,·,·,·,8.91µM*,·,·
Cc1ccccc1-c1cc(C(=O)N2CCCC2)c2ccccc2n1,-19.8%,-11.6%,7.5%,39.8µM*,-25.4%,-25.2%
Cc1ccc(C2C(C#N)=C(N)Oc3n[nH]c(-c4ccccc4)c32)o1 (configuration not stated),?,15.8µM*,?,22.4µM*,3.36µM*,7.8%
COc1ccc(Br)cc1CNc1ccc2[nH]c(=O)[nH]c2c1,39.8µM*,50.1µM*,?,?,-5.2%,5.4%
COc1cccc(CN2Cc3cc(NC(=O)c4cccc(F)c4)ccc3OC(C)C2=O)c1OC (configuration not stated),·,·,·,·,·,39.7%
COc1ccc(C2(CNC(=O)C(=O)Nc3ccc(C)cc3)CCOCC2)cc1,0.8%,-4.5%[11.4 µM],-33.4%,3.7%,23.8µM*,1.6%
COc1cc(/C=C2\CC/C(=C\c3cc(OC)c(O)c(OC)c3)C2=O)cc(OC)c1O,50.1µM*,44.7µM*,?,2.51µM*,4.74µM*,20µM*
O=C(Nc1cccc(Cl)c1N1CCOCC1)c1ccco1,-11.5%,-18.9%,19.2%,9.8%,0.1%,?
Cc1ccccc1C(=O)NC(C)C(c1cccs1)N1CCOCC1 (configuration not stated),-2.4%,3.5%,37.7%,-39.6%[59 µM],-0.9%,29.6%
O=c1c2ccccc2nc(-c2ccccc2O)n1Cc1ccccc1,·,79.4µM*,·,·,·,·
COc1ccccc1-c1nc(N)n[nH]1,0.8%,-3.0%,50.2%,·,1.1%,-15.3%
SMILES,BAZ2B block,JMJD2A Tudor,HP1b chromo inh,G9a block,PLK1 PBD inh,ALOX12 inh
CCCCc1c(C)nc2cc(-c3ccco3)[nH]n2c1=O,-19.9%,-19.1%,17.6%,?,-14.3%,?
CN(C)c1ccc(CNC(=O)CN2C(=O)CCn3nc(-c4cn(C)c5ccccc45)cc32)cc1,44.7µM*,50.1µM*,-9.4%[57 µM],?,·,?
COc1ccc(-c2csc(NC(=S)NC(=O)c3cccs3)n2)cc1OC,?,-33.6%,-4.6%,31.6µM*,-27.5%,-14.4%
CC1C/C(=N/NC(=S)Nc2ccc(SC(F)F)cc2)CC(C)(C)C1 (configuration not stated),·,·,·,·,·,28.2µM*
CCc1noc(C)c1C(=O)N1CCN(S(=O)(=O)c2ccc(Cl)cc2)CC1,5.9%,-4.7%,37.4%,0.3%[59 µM],0.5%,21.9%
CN1C(=O)[C@H]2[C@@H](C3CC3)N3C(=O)CN(Cc4ccc(-c5ccccc5)cc4)C(=O)[C@@]3(C)[C@H]2C1=O,-7.2%,-7.0%,25.2%,-8.3%,2.8%,22.3%
COc1ccc(CC(=O)NCc2n[nH]c(=S)n2-c2ccccc2OC)cc1,·,14.1µM*,52.4%,35.5µM*,-9.2%,-20.7%
Cc1cc(C)n(CC(O)Cn2cnc3c2c(=O)n(C)c(=O)n3C)n1 (configuration not stated),-1.2%,-3.0%,30.9%,-1.8%[59 µM],-1.1%,0.0%
O=C1CCSc2ccc(C(=O)NO)cc2N1,·,·,·,·,·,39.8µM*
COc1cccc([C@@H]2Oc3ccc(OC)cc3C(=O)[C@H]2OC(=O)NCc2ccc3c(c2)OCO3)c1,-19.5%,·,·,44.7µM*,·,·
COC12CC(=O)C(C(C)=O)=C(O)C1(C)c1c(O)c(C)c(O)c(C(C)=O)c1O2 (configuration not stated),·,·,·,·,·,39.8µM*
CCCS(=O)(=O)N1CCCC(c2[nH]ccc2C(N)=O)C1 (configuration not stated),·,·,·,·,·,16.5%
O=C(CC[C@H]1O[C@@H](n2ccc(=O)[nH]c2=O)[C@H](O)[C@@H]1O)N[C@@H](Cc1ccccc1)C(=O)NCC1CCCCC1,·,·,·,·,3.7%,-5.3%
Cc1ccc(CNC(=O)c2ccc(CSCc3ccc(C)cc3)o2)cc1,29.1%,31.6µM*,33.5%,9.9%[59 µM],·,11.2µM*!
O=C(Cc1ccc(Br)cc1)N1CCCC1,1.3%,-24.8%,31.5%,8.7%,-7.1%,16.6%
O=C(NC(=S)Nc1ccccc1Br)C1CCC1,3.0%,-10.3%,33.5%,21.6%,-13.0%,?
O=C(Cc1ccccc1)Nc1ccccc1N1CCCC1,-34.7%,-30.2%,11.8%,56.2µM*,-6.4%,-13.3%
CCOC(=O)c1cnc2ccc(C)cc2c1Sc1ccccc1,66.8%,49.0%,70.6%,36.4%,-9.1%,?
O=C(O)c1ccc(Nc2nc3ccccc3nc2NS(=O)(=O)c2cccs2)cc1,-9.5%[57.1 µM],-23.0%,52.7%,50.1µM*,?,?
CC(=O)c1ccc(N2C(=NC(=O)C3CCCO3)SC3CS(=O)(=O)CC32)cc1 (configuration not stated),-2.4%,-6.8%,45.8%,-1.9%,-5.2%,19.0%
Cc1c(C(=O)NCc2n[nH]c(=S)n2-c2ccc(F)cc2)cccc1[N+](=O)[O-],2.9%,39.8µM*,52.1%,10µM*,-1.2%,-0.9%
